“And” between values parts separate entries of the source, which are not always exact repeats. Equal entries are not always repeated. Results filed as inconclusive are left out. Entries that show only a call come without a potency. Some structures have more than one record in an assay (separate samples or runs), and their calls can disagree. The source made the active and inactive calls. Unless noted, the call rests on the fitted dose curve; in most records, active means well fitted curve in the direction sought with a large enough effect; inconclusive means small, poorly fitted or top-dose-only effect, or another doubt; inactive means no such curve, though single readings can be large; an effect the other way counts as inactive or inconclusive.
Tests used:
[1] = biological target: Cytochrome P450 2C9 (Homo sapiens) (UniProt P11712); assay: Cytochrome P450 family 2 subfamily C member 9 (CYP2C9) small molecule antagonists: luciferase biochemical (cell-free) qHTS assay (AID 1645842; active means well fitted curve in the direction sought with a large enough effect in the repeat runs; an effect the other way counts as inactive or inconclusive; further: nearly all actives have a fitted effect of over 55% in size; further: potency means the concentration at half of the fitted maximal effect); settings: P450-Glo CYP2C9 enzyme assay, luciferin luminescence; series mostly up to 57.4 µM
Outline: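 Luminescence, after 20 min with luciferin detection reagent, reflected CYP2C9 turnover during a 1 h NADPH-driven reaction at 37C. Enzyme-substrate mix contained 0.4% bovine serum albumin and was preincubated with compound 10 min at room temperature.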

[2] = Primary qHTS for inhibitors of nuclear receptor binding SET domain protein 2 (NSD2) in an isogenic RCH-ACV NSD2 p.E1099K mutant (9B) (AID 1645876); settings: RCH-ACV NSD2 E1099K (9B) viability, CellTiter-Glo, 72 h; series mostly up to 44.9 µM; further: nearly all actives have a fitted effect of over 70% in size; further: potency means the concentration at half of the fitted maximal effect
[3] = Primary qHTS for inhibitors of nuclear receptor binding SET domain protein 2 (NSD2) in an RCH-ACV wild type WT cells (2C) (AID 1645877); settings: RCH-ACV (leukaemia line) NSD2 WT (2C) viability, CellTiter-Glo, 72 h; series mostly up to 44.9 µM; further: nearly all actives have a fitted effect of over 70% in size; further: potency means the concentration at half of the fitted maximal effect
[4] = biological target: Catechol O-methyltransferase (Homo sapiens) (UniProt P21964); assay: Confirmatory Screen for Target Class Profiling of Small Molecule Inhibitors of Methyltransferases (AID 1745852; calls by dose curve; further: potency means the concentration at half of the fitted maximal effect); settings: MTase-Glo luminescence, SAH detection, recombinant enzyme; measured here: COMT max response; stronger effect = lower value
[5] = biological target: Guanidinoacetate N-methyltransferase (Homo sapiens) (UniProt Q14353); assay: as above; settings: MTase-Glo luminescence, SAH detection, recombinant enzyme; activity change, negative = inhibition: at 57.3 µM (top of the series); series mostly up to 57.3 µM
[6] = biological target: Nicotinamide N-methyltransferase (Homo sapiens) (UniProt P40261); assay: as above; settings: MTase-Glo luminescence, SAH detection, recombinant enzyme; measured here: NNMT max response; stronger effect = lower value
[7] = biological target: Phenylethanolamine N-methyltransferase (Homo sapiens) (UniProt P11086); assay: as above; settings: MTase-Glo luminescence, SAH detection, recombinant enzyme; measured here: PNMT max response; stronger effect = lower value
[8] = biological target: Glutathione peroxidase 1 (Homo sapiens) (UniProt P07203); assay: Primary qHTS Assay for Inhibitors of Recombinant Selenoprotein Glutathione Peroxidase 1 (GPX1) (AID 1845191); settings: recombinant GPX1, GR-coupled NADPH fluorescence, 15 min; series mostly up to 48.8 µM; further: nearly all actives have a fitted effect of over 65% in size
Outline: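 GR-coupled assay: compounds preincubated 30 min at room temperature with GPX1, then reaction started with CHP; final 10 nM GPX1, 1 mM GSH, 0.5 mM CHP, 0.5 mM NADPH, 100 nM GR, 0.01% BSA, pH 7.5 Tris buffer. NADPH fluorescence (340/450 nm) read at 0 and 15 min.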

[9] = biological target: Phospholipid hydroperoxide glutathione peroxidase GPX4 (Homo sapiens) (UniProt P36969); assay: Primary qHTS Assay for Inhibitors of Recombinant Selenoprotein Glutathione Peroxidase 4 (GPX4) (AID 1845192); settings: recombinant GPX4, GR-coupled NADPH fluorescence, 15 min; series mostly up to 50 µM; further: nearly all actives have a fitted effect of over 65% in size; further: potency means the concentration at half of the fitted maximal effect
Outline: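 GR-coupled assay: recombinant GPX4 preincubated 30 min with compound at room temperature; final 200 nM GPX4, 1 mM GSH, 0.5 mM cumene hydroperoxide, 0.5 mM NADPH, 100 nM GR, 0.01% BSA, pH 7.5 Tris. NADPH fluorescence (340/450 nm) read at 0 and 15 min.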

[10] = biological target: Luciferin 4-monooxygenase (Photinus pyralis) (UniProt P08659); assay: Primary firefly luciferase (FLuc) qHTS assay for identification of artifact compounds. (AID 1845220); settings: purified firefly luciferase, luminescence, 5 min; series mostly up to 54.1 µM; further: nearly all actives have a fitted effect of over 60% in size; further: potency means the concentration at half of the fitted maximal effect
Outline: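 Enzymatic FLuc inhibition assay: compounds pre-exposed to luciferin/ATP (10 uM each) for 15 min, then purified P. pyralis enzyme at 10 nM added. Read-out: luminescence at 5 min.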

[11] = Primary fluorescence-based thiol-reactive (MSTI) qHTS assay for identification of artifact compounds. (AID 1845221); settings: MSTI thiol-reactivity probe, 1 h; series mostly up to 53.8 µM; further: nearly all actives have a fitted effect of over 65% in size; further: potency means the concentration at half of the fitted maximal effect
Outline: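 First, 4 uM MSTI in 2% DMSO/PBS pH 7.4 was dispensed; next, compounds were added; then plates sat 1 h at room temperature without light. Finally, emission at 598 nm was recorded.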

[12] = tested on: Nanoluciferase (engineered Oplophorus gracilirostris luciferase); assay: Primary Nanoluciferase (NLuc) qHTS assay for identification of artifact compounds. (AID 1845222); settings: NLuc-conditioned medium, Nano-Glo luminescence, 5 min; series mostly up to 54.1 µM;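 further: NLuc secreted into diluted conditioned medium of S16 cells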
Outline: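 S16 cell supernatant NLuc, 1:55; cpds qHTS; 15 min RT dark; Nano-Glo substrate 1:100, 5 min; luminescence; Hill fit of % inhibition.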

[13] = biological target: Cytochrome P450 3A4 (Homo sapiens) (UniProt P08684); assay: Cytochrome P450 family 3 subfamily A member 4 (CYP3A4) small molecule antagonists: luciferase qHTS assay (AID 1645841; active means well fitted curve in the direction sought with a large enough effect in the repeat runs; an effect the other way counts as inactive or inconclusive; further: nearly all actives have a fitted effect of over 45% in size; further: potency means the concentration at half of the fitted maximal effect); settings: P450-Glo CYP3A4 enzyme assay, luciferin luminescence; series mostly up to 57.4 µM
Outline: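 P450-Glo CYP3A4 enzyme with proluciferin substrate preincubated 10 min with compound at room temperature, then NADPH regeneration 1 h. Luciferin detection reagent added for 20 min; luminescence recorded. Ketoconazole positive control.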

[14] = biological target: N-terminal Xaa-Pro-Lys N-methyltransferase 1 (Homo sapiens) (UniProt Q9BV86); assay: Confirmatory qHTS for Inhibitors of N-terminal methyltransferase 1 (NTMT1): MTaseGlo Assay (AID 1645874); settings: NTMT1 enzyme, MTase-Glo SAH luminescence; further: potency means the concentration at half of the fitted maximal effect; nearly all actives have a fitted effect of over 65% in size
Outline: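 Preincubation of NTMT1 (125 nM) plus SAM (100 uM) with test compounds lasted 15 min; methylation of 1 uM SPKRIA then proceeded 30 min in the dark at room temperature. Luciferase signal reported SAH produced.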

Sequence of Cytochrome P450 3A4 (Homo sapiens) (P08684 whole entry, looked up): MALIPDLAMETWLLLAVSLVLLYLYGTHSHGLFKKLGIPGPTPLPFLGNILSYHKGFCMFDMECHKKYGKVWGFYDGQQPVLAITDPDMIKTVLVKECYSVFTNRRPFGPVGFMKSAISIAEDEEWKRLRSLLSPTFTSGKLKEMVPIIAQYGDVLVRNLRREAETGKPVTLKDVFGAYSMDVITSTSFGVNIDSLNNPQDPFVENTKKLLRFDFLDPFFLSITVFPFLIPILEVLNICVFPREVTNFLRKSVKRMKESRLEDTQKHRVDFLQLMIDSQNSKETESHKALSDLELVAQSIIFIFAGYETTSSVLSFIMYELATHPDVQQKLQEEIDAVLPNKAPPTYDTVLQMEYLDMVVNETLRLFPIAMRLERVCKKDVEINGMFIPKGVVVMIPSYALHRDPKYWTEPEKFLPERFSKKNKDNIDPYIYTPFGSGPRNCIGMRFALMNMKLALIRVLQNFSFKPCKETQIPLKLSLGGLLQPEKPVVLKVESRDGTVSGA
Sequence of Phospholipid hydroperoxide glutathione peroxidase GPX4 (Homo sapiens) (P36969 whole entry, looked up): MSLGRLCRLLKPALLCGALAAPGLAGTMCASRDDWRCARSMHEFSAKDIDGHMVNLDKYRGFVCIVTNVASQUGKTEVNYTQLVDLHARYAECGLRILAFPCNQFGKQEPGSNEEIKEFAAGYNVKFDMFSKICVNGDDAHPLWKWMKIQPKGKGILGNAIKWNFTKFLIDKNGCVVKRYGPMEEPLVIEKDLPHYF
Sequence of Phenylethanolamine N-methyltransferase (Homo sapiens) (P11086 whole entry, looked up): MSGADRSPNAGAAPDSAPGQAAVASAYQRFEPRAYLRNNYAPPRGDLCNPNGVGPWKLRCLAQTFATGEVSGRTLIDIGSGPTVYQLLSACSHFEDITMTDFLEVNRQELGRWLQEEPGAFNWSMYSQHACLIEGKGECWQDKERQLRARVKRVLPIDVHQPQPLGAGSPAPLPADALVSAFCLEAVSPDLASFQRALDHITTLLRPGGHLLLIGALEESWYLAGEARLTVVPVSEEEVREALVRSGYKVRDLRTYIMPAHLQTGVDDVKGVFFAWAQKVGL
Sequence of Catechol O-methyltransferase (Homo sapiens) (P21964 whole entry, looked up): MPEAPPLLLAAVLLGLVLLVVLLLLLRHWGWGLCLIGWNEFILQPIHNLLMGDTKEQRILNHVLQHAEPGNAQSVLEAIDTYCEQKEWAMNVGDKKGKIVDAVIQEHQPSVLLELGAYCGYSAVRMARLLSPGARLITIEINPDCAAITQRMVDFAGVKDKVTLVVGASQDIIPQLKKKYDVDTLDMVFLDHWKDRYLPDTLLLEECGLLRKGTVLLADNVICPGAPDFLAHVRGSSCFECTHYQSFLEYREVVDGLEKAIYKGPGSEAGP
Sequence of Nicotinamide N-methyltransferase (Homo sapiens) (P40261 whole entry, looked up): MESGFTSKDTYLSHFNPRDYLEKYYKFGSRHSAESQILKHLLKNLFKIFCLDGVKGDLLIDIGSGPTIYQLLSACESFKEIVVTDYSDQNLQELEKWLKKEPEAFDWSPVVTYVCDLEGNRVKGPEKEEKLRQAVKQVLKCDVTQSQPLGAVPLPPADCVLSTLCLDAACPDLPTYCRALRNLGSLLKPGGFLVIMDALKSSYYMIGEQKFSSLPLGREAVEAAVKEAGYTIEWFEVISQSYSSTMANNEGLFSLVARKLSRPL
Sequence of Glutathione peroxidase 1 (Homo sapiens) (P07203 whole entry, looked up): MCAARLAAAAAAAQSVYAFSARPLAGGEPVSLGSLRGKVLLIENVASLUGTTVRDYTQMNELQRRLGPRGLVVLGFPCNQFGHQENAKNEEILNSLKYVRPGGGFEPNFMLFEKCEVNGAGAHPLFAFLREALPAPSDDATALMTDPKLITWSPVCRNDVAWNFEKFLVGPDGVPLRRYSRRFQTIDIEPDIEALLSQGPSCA
Sequence of Cytochrome P450 2C9 (Homo sapiens) (P11712 whole entry, looked up): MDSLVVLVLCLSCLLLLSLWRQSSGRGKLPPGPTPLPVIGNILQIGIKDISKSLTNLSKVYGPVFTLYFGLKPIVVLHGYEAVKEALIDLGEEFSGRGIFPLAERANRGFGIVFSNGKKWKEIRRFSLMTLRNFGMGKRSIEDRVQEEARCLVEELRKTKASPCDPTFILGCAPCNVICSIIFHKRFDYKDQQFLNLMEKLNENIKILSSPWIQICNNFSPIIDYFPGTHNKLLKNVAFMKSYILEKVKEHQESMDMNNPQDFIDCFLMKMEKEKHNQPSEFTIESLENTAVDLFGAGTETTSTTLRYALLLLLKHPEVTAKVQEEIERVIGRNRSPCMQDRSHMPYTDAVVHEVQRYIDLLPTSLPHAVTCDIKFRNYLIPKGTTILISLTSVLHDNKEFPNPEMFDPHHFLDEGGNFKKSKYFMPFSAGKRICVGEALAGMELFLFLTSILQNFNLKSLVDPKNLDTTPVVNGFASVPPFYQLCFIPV
Sequence of N-terminal Xaa-Pro-Lys N-methyltransferase 1 (Homo sapiens) (Q9BV86 whole entry, looked up): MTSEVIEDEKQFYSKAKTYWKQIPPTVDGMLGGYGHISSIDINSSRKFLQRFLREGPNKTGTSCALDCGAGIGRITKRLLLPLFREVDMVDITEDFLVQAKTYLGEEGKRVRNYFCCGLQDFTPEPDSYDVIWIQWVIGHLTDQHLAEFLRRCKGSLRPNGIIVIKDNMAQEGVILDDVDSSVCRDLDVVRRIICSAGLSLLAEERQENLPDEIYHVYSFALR

Cc1cnc(Nc2ccc(CN3CCOCC3)cc2)nc1Nc1cccc(S(=O)(=O)NC(C)(C)C)c1
Potency [1]: 1.34 µM (active) | Potency [2]: 1.18 µM (active) and 578 nM (active) | Potency [3]: 1.05 µM (active) and 515 nM (active) | activity [4]: -0.0774% | activity change, negative = inhibition [5]: 0.454% | activity [6]: -43.5% | activity [7]: -4.34% | Potency [8]: inactive | Potency [9]: inactive | Potency [10]: inactive | Potency [11]: inactive | outcome [12]: inactive

FC(F)(F)c1ccc(Nc2nc3ccc(Oc4ccnc(-c5ncc(C(F)(F)F)[nH]5)c4)cc3[nH]2)cc1
Potency [1]: 23.9 µM (active) | Potency [2]: 14.8 µM (active) | Potency [3]: 23.5 µM (active) | Potency [8]: inactive | Potency [9]: inactive | Potency [10]: inactive | Potency [11]: inactive | outcome [12]: inactive

C#CCC(Cc1cnc2nc(N)nc(N)c2n1)c1ccc(C(=O)N[C@@H](CCC(=O)O)C(=O)O)cc1 (stereo not given in full)
Potency [1]: inactive | Potency [2]: 0.0047 µM (active) | Potency [3]: 0.0053 µM (active) | Potency [8]: inactive

Cn1cc(CNCC2CCN(c3ncc(C(=O)NO)cn3)CC2)c2ccccc21
Potency [1]: inactive | Potency [2]: 0.742 µM (active) | Potency [3]: 0.742 µM (active) | Potency [8]: inactive | Potency [9]: inactive

O=C1NC(O)CCN1[C@@H]1O[C@H](CO)[C@H](O)[C@H]1O (stereo not given in full)
Potency [13]: inactive | Potency [1]: inactive | Potency [2]: inactive | Potency [3]: inactive | Potency [8]: inactive | Potency [9]: inactive

O=C(Nc1cc2cc[nH]c2cn1)c1ccccc1
Potency [1]: 4.77 µM (active) | Potency [14]: 6.31 µM (active) | Potency [2]: 12.9 µM (active) | Potency [3]: 9.16 µM (active) | activity [4]: -83.5% | Potency [5]: 19.2 µM (active) | activity [6]: -77.9% | activity [7]: -83.3% | Potency [8]: inactive | Potency [10]: 2.39 µM (active) | Potency [11]: inactive | outcome [12]: inactive

NC(=O)c1cccc(-c2cccc(OC(=O)NC3CCCCC3)c2)c1
Potency [1]: inactive | Potency [2]: inactive | Potency [3]: inactive | Potency [8]: inactive

COc1ccc(Nc2cc(-c3cnc(N)nc3)nc(N3CCOCC3)n2)cn1
Potency [1]: 8.49 µM (active) | Potency [2]: 0.525 µM (active) | Potency [3]: 0.59 µM (active) | Potency [8]: inactive | Potency [9]: inactive

CC(O)(C#Cc1ccc2c(c1)N(c1nc(N)ncc1Cl)CC2)c1nccs1 (stereo not given)
Potency [1]: 1.07 µM (active) | Potency [2]: 13.2 µM (active) | Potency [3]: 13.2 µM (active) | Potency [8]: inactive | Potency [10]: inactive | Potency [11]: inactive | outcome [12]: inactive

COc1cc(C)c(C=CC(C)=CC=CC(C)=CC(=O)O)c(C)c1C
Potency [1]: 23.9 µM (active)

N#Cc1c(C2CCNCC2)cc(-c2c(O)cccc2OCC2CC2)nc1N
Potency [1]: 8.49 µM (active) | Potency [2]: 11.8 µM (active) | Potency [3]: 9.34 µM (active) | activity [4]: -9.7% | activity change, negative = inhibition [5]: 0.393% | activity [6]: -55.9% | activity [7]: -6.86% | Potency [8]: inactive | Potency [10]: inactive | Potency [11]: inactive | outcome [12]: inactive

FC(F)c1nc2ccccc2n1-c1nc(N2CCOCC2)nc(N2CCOCC2)n1
Potency [1]: 1.69 µM (active) | Potency [2]: 57.8 nM (active) and 41.7 nM (active) | Potency [3]: 72.8 nM (active) and 105 nM (active) | Potency [8]: inactive | Potency [9]: inactive | Potency [10]: inactive | Potency [11]: inactive | outcome [12]: inactive

CCc1nc(-c2cccc(C)c2)c(-c2ccnc(NC(=O)c3ccccc3)c2)s1
Potency [1]: 2.68 µM (active) | Potency [2]: 20.5 µM (active) | Potency [3]: 16.3 µM (active) | Potency [8]: inactive | Potency [9]: inactive | Potency [10]: inactive | Potency [11]: inactive | outcome [12]: inactive

CC1=C(C(=O)Nc2cc3cn[nH]c3cc2F)C(c2ccc(Cl)cc2F)N=C(c2ccnc(Cl)c2)N1 (stereo not given)
Potency [1]: 3.79 µM (active) | Potency [2]: 5.78 µM (active) and 9.34 µM (active) | Potency [3]: 2.58 µM (active) and 4.17 µM (active) | Potency [8]: inactive | Potency [9]: inactive | Potency [10]: inactive | Potency [11]: inactive

O=C(O)c1ccc(Nc2ncc3c(n2)-c2ccc(Cl)cc2C(c2c(F)cccc2F)=NC3)cc1
Potency [1]: 21.3 µM (active) | Potency [2]: 258 nM (active) and 742 nM (active) | Potency [3]: 325 nM (active) and 372 nM (active) | Potency [8]: inactive | Potency [9]: inactive | Potency [10]: inactive | Potency [11]: inactive | outcome [12]: inactive

Nc1ccn(C2CO[C@H](CO)O2)c(=O)n1 (stereo not given in full)
Potency [13]: inactive | Potency [1]: inactive | Potency [8]: inactive | Potency [9]: inactive | Potency [10]: inactive | Potency [11]: inactive | outcome [12]: inactive

COc1cc(C(C)C)c(Oc2cnc(NC(CO)CO)nc2N)cc1I
Potency [1]: 12 µM (active) | Potency [2]: inactive | Potency [3]: inactive

COC[C@H](NC(=O)c1cnc(C)s1)C(=O)N[C@@H](COC)C(=O)N[C@@H](Cc1ccccc1)C(=O)[C@@]1(C)CO1
Potency [13]: 10.7 µM (active) | Potency [1]: inactive | Potency [2]: 0.132 µM (active) | Potency [3]: 0.0833 µM (active) | Potency [8]: inactive | Potency [9]: inactive

Cc1coc2c1C(=O)C(=O)c1c-2ccc2c(C)cccc12
Potency [1]: 9.52 µM (active) | Potency [2]: inactive | Potency [3]: inactive | Potency [8]: inactive | Potency [9]: inactive | Potency [10]: inactive | Potency [11]: 3.36 µM (active) | outcome [12]: inactive

CCCc1nc(C(C)(C)O)c(C(=O)O)n1Cc1ccc(-c2ccccc2-c2nn[nH]n2)cc1
Potency [1]: inactive | Potency [2]: inactive | Potency [3]: inactive | Potency [8]: inactive | Potency [9]: inactive and 17.8 µM (active)

Reference: PubChem BioAssay (NCATS)
